Consider 22 molecules from PubChem BioAssay.

Values without a mark were called inactive. For some assays here: Results with a measured potency or affinity are listed apart. Calls of active or inactive are those of the source. Unless noted, how the calls were made is not given here.

Experiment [1] in a line: antimalarial activity against Dd2 strain (AID 2302;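 active means growth inhibition above 50% at the single 2 µM test dose, taken to imply half-maximal potency below 2 µM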;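 further: 0% = DMSO untreated growth and 100% = chloroquine plus artemisinin killed control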). Particulars: P. falciparum Dd2 in RBCs, LDH growth readout, 72 h; at 2 µM; stronger effect = higher value.
A short description of experiment [2]: HepG2 cytotoxicity, primary screen, cytotoxicity control for P. falciparum antimalarial project, cell-based, ATP luminescence (AID 2303;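 active means inhibition above 50%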;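 further: 0% = DMSO wells and 100% = digitonin-killed cells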). Particulars: HepG2 viability, 24-48 h, at 10 µM, stronger effect = higher value.
Experiment [3] deals with L-lactate dehydrogenase (Plasmodium falciparum (isolate CDC / Honduras)) (UniProt Q27743). The experiment is described as follows: PfLDH activity inhibition – cell lysate, 3D7 strain, counter-screen for P. falciparum growth inhibition project (AID 2304).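 Further: 0% = vehicle and 100% = reference inhibitor.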 The conditions noted are these: P. falciparum 3D7 crude extract, LDH APAD/NBT absorbance; at 2 µM; stronger effect = higher value.

Experiment [4] is described as follows: inhibition of 3D7 malaria parasite growth – strain 3D7 (AID 2306).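 Further: 0% = DMSO wells and 100% = chloroquine plus artemisinin control wells.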 Particulars: P. falciparum 3D7 erythrocytic growth, LDH absorbance, 72 h; at 2 µM; stronger effect = higher value.
Experiment [5] deals with Calcium-dependent protein kinase 1 (Plasmodium falciparum (isolate 3D7)) (UniProt P62344). The experiment is described as follows: PfCDPK1 kinase inhibitors, biochemical, TCAMS library (AID 1159585; cut-off not given, nearly all actives have IC50 up to about 0.98 µM;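 further: inhibitors leave more ATP so luminescence rises with inhibition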). Particulars: recombinant PfCDPK1, Kinase-Glo ATP depletion luminescence. In general terms: Kinase-Glo measures the ATP left after a reaction by luminescence.
For experiment [6], the target named is Plasmodium falciparum protein kinase 6 (PK6, PF3D7_1337100) (UniProt Q8IDW1). The experiment is described as follows: PfPK6 kinase inhibitors, biochemical, TCAMS library (AID 1159586). The conditions noted are these: recombinant PfPK6, Kinase-Glo ATP depletion luminescence.
The target of experiment [7] is Protein kinase 7 (PK7), Plasmodium falciparum 3D7 (PF3D7_0213400) (UniProt Q7YTF7). The experiment is described as follows: inhibition of Plasmodium PK7 catalytic activity – biochemical, TCAMS antimalarial set, Kinase-Glo luminescence (AID 1159587). Particulars: recombinant PfPK7, Kinase-Glo ATP depletion luminescence.
Experiment [8] deals with Calcium-dependent protein kinase 4 (Plasmodium falciparum (isolate 3D7)) (UniProt Q8IBS5). The experiment is described as follows: PfCDPK4 kinase inhibitors, biochemical, TCAMS library (AID 1159588; cut-off not given, nearly all actives have IC50 up to about 0.91 µM). The conditions noted are these: recombinant PfCDPK4, Kinase-Glo ATP depletion luminescence.

Broadly, the inhibition is the relative decrease from the control value, in per cent.

Sequence of Calcium-dependent protein kinase 4 (Plasmodium falciparum (isolate 3D7)) (Q8IBS5 whole entry, looked up): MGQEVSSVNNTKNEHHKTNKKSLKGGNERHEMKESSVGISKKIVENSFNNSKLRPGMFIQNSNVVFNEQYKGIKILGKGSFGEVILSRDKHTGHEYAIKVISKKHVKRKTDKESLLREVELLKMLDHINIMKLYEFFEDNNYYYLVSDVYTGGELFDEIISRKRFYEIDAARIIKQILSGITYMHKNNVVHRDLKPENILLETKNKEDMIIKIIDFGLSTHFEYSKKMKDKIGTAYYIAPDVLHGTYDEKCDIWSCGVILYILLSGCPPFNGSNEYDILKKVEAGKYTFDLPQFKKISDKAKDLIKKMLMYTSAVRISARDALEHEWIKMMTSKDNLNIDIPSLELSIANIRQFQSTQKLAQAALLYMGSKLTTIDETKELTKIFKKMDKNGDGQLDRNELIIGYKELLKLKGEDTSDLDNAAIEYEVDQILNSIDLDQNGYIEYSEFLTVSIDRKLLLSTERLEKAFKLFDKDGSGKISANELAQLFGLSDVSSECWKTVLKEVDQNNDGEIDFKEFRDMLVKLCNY
Sequence of L-lactate dehydrogenase (Plasmodium falciparum (isolate CDC / Honduras)) (Q27743 whole entry, looked up): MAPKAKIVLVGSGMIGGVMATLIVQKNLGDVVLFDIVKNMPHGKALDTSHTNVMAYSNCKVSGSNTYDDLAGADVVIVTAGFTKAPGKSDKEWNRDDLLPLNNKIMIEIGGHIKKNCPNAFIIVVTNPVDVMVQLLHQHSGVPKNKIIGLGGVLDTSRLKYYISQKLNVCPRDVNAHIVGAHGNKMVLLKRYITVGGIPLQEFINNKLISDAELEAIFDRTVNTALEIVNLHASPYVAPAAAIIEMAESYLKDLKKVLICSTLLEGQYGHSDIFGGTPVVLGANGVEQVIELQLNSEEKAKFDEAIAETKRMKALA
Sequence of Plasmodium falciparum protein kinase 6 (PK6, PF3D7_1337100) (Q8IDW1 1-305): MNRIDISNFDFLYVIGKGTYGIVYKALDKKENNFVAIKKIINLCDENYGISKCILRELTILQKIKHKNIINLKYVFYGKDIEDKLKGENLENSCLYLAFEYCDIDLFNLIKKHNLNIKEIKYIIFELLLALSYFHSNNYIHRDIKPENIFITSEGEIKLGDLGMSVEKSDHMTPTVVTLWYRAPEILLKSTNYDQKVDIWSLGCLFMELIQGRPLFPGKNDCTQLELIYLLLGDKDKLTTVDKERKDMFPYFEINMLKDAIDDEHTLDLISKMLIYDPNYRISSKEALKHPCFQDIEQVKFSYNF
Sequence of Calcium-dependent protein kinase 1 (Plasmodium falciparum (isolate 3D7)) (P62344 whole entry, looked up): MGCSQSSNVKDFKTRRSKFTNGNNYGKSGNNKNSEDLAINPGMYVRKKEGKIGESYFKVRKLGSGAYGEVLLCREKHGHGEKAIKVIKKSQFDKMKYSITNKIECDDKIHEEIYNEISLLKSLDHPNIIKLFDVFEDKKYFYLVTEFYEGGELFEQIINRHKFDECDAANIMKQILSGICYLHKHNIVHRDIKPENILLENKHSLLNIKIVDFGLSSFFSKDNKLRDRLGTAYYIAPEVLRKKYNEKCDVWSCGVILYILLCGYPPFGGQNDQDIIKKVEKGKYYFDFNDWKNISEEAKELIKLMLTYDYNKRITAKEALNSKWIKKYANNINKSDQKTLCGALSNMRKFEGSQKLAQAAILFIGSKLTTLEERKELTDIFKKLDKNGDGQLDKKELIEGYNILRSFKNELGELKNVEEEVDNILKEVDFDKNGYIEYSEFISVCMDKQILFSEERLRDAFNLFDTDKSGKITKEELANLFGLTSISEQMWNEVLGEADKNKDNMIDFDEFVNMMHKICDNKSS
Sequence of Protein kinase 7 (PK7), Plasmodium falciparum 3D7 (PF3D7_0213400) (Q7YTF7 1-343): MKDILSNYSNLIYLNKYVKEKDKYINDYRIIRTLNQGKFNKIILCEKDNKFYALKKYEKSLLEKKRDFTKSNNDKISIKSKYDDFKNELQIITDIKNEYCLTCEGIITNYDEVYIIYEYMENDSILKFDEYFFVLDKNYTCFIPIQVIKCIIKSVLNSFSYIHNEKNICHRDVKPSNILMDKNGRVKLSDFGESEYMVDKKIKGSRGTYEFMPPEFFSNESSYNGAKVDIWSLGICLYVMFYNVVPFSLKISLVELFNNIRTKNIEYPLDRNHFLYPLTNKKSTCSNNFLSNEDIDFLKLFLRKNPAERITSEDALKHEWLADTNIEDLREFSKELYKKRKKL

Turning to `COc1cc(Nc2nccc(-c3c(-c4cccc(NC(=O)c5c(F)cccc5F)c4)nn4ncccc34)n2)cc(OC)c1OC`, the growth inhibition in experiment [1] was 97% (active); in experiment [4], 98% (active). Also, the inhibition in experiment [2] is 96% (active); in experiment [3] it was 1%. The outcome in experiment [5], in experiment [6] and in experiment [7] was inactive.
Turning to `Cc1ccccc1Cn1ccc2c3c(N)nc(N)nc3ccc21`, the inhibition in experiment [3] was -4%. Besides, the growth inhibition in experiment [4] was 100% (active). Further, the outcome in experiment [5], in experiment [6], in experiment [7] and in experiment [8] was inactive.
For `COc1cc(CCNCC(O)c2ccc([N+](=O)[O-])c(OCc3ccccc3)c2)cc(OC)c1OC` (stereo unspecified), the inhibition is 11% in experiment [2] and -3% in experiment [3]. Also, the growth inhibition in experiment [4] is 98% (active). For the same molecule, the result in experiment [5], in experiment [6], in experiment [7] and in experiment [8] was inactive.
As for `CN1CCC(NC(=O)c2cccc(Nc3cc(Nc4cccc(Br)c4)ncn3)c2)CC1`, the growth inhibition in experiment [1] was 6%; in experiment [4], 94% (active). Also, the figures for the inhibition in experiment [2] and in experiment [3] were 25% and 1%, respectively. The outcome in experiment [5], in experiment [7] and in experiment [8] was inactive.
With `Cc1cccc(Cn2ccc3c(N)nc(N)nc32)c1`, in experiment [3], the inhibition is 5%. The growth inhibition in experiment [4] was 82% (active). Besides, the result in experiment [5], in experiment [6], in experiment [7] and in experiment [8] was inactive.
Turning to `CC(C)(C)c1cc(Cl)cc(C(=O)Nc2cc([N+](=O)[O-])ccc2Cl)c1O`, the inhibition was 79% (active) in experiment [2] and 2% in experiment [3]. Further, in experiment [4], the growth inhibition was 91% (active). Moreover, the result in experiment [5], in experiment [6], in experiment [7] and in experiment [8] was inactive.
Regarding `CN(C)c1ccc(NC(=O)Nc2ccnc3ccccc23)cc1Br`, the inhibition in experiment [2] is 21%; in experiment [3], 3%. In addition, the growth inhibition in experiment [4] was 98% (active). In addition, the outcome in experiment [5], in experiment [6], in experiment [7] and in experiment [8] was inactive.
Turning to `N#Cc1ccc(C(=O)Nc2cc(-c3cccc(O)c3)cc3[nH]ncc23)cc1`, the growth inhibition in experiment [1] is 79% (active); in experiment [4] it was 90% (active). Further, the inhibition is 15% in experiment [2] and -1% in experiment [3]. Besides, the outcome in experiment [5], in experiment [6] and in experiment [7] was inactive.
As for `CN(c1ccc(NC(=O)Nc2cc(C(F)(F)F)ccc2F)cc1)c1ccnc(NCCN2CCOCC2)n1`, the growth inhibition in experiment [1] was 73% (active); in experiment [4], 97% (active). Further, the inhibition in experiment [2] is 67% (active); in experiment [3] it was -2%. For the same molecule, the outcome in experiment [5], in experiment [7] and in experiment [8] was inactive.
With `COc1ccc(N=C(N)Nc2ccccc2)nc1Cc1ccccc1`, the inhibition in experiment [2] was 17%; in experiment [3], -6%. In addition, the growth inhibition in experiment [4] is 81% (active). Also, the result in experiment [5], in experiment [6], in experiment [7] and in experiment [8] was inactive.
`COc1ccc(C2CC(c3cccs3)=NN2C(=O)COc2cccc(C(C)=O)c2)cc1OC` (stereo unspecified): the inhibition in experiment [2] was 10%; in experiment [3], -2%. The growth inhibition in experiment [4] is 99% (active). In addition, the result in experiment [5], in experiment [6], in experiment [7] and in experiment [8] was inactive.
For `Fc1ccccc1C=NNc1ccnc2cc(Cl)ccc12`, the inhibition in experiment [3] is -2%. For the same molecule, the outcome in experiment [5], in experiment [6], in experiment [7] and in experiment [8] was inactive.
For `Cc1nc2ccccc2n1C1C[C@H]2CC[C@@H](C1)N2CCC1(c2ccccc2)CCN(C(=O)Nc2ccc(C(F)(F)F)cc2)CC1` (stereo partly specified), in experiment [3], the inhibition is -2%. Moreover, the outcome in experiment [5], in experiment [6], in experiment [7] and in experiment [8] was inactive.
As to `C=CC(C)C1OC(=O)c2cc(OC)cc(OC)c21` (stereo unspecified), the inhibition in experiment [2] was 100% (active); in experiment [3], -4%. For the same molecule, the growth inhibition in experiment [4] was 100% (active). The outcome in experiment [5], in experiment [6], in experiment [7] and in experiment [8] was inactive.
With `CC(Sc1n[nH]c(-c2ccccc2Br)n1)C(=O)Nc1ccc(F)cc1` (stereo unspecified), the inhibition in experiment [2] is -7%; in experiment [3] it was 1%. Further, the growth inhibition in experiment [4] was 90% (active). Also, the result in experiment [5], in experiment [6], in experiment [7] and in experiment [8] was inactive.
`CCn1c(-c2nonc2N)nc2c(-c3cc4ccccc4s3)ncc(C(=O)N3CCC(N)C3)c21` (stereo unspecified): the growth inhibition in experiment [1] was 66% (active); in experiment [4] it was 98% (active). The figures for the inhibition in experiment [2] and in experiment [3] were 99% (active) and 5%, respectively. Moreover, the outcome in experiment [5], in experiment [6] and in experiment [7] was inactive.
On to `COc1cc2c(cc1C(F)(F)F)N(C(=O)Nc1ccc(Br)cn1)CC2`, for which the figures for the inhibition in experiment [2] and in experiment [3] were 16% and -3%, respectively. Moreover, the growth inhibition in experiment [4] was 97% (active). Further, the result in experiment [5], in experiment [6], in experiment [7] and in experiment [8] was inactive.
Consider `NS(=O)(=O)c1cccc(N=Cc2c(O)[nH]c3ccc(S(=O)(=O)Cc4c(Cl)cccc4Cl)cc23)c1`, for which the growth inhibition in experiment [1] was 99% (active); in experiment [4] it was 92% (active). Besides, the inhibition in experiment [2] is 1%; in experiment [3], 4%. Besides, the outcome in experiment [5], in experiment [6] and in experiment [7] was inactive.
In the case of `CC(C)CN1C(=O)C(c2ccc(F)c(F)c2)=C(O)C1c1ccccc1` (stereo unspecified), the inhibition in experiment [2] was 0%; in experiment [3], -7%. Besides, the growth inhibition in experiment [4] was 94% (active). The result in experiment [5], in experiment [6], in experiment [7] and in experiment [8] was inactive.
On to `Clc1ccc(C=NNc2ccnc3cc(Cl)ccc23)cc1`, for which the inhibition in experiment [3] was -3%. Moreover, the outcome in experiment [5], in experiment [6], in experiment [7] and in experiment [8] was inactive.
Turning to `O=C(NNC(=O)c1ccc(CN2CCC(c3nc4ccccc4[nH]3)CC2)cc1)Nc1ccc(Oc2ccccc2)cc1`, the inhibition is -2% in experiment [2] and 0% in experiment [3]. Moreover, in experiment [4], the growth inhibition is 86% (active). The result in experiment [5], in experiment [6], in experiment [7] and in experiment [8] was inactive.
`c1ccc2sc(-c3csc(Nc4ccncc4)n3)nc2c1`: the inhibition in experiment [2] is -4%; in experiment [3], -1%. In experiment [4], the growth inhibition is 86% (active). In addition, the result in experiment [5], in experiment [6], in experiment [7] and in experiment [8] was inactive.
